Screening data as filed in PubChem BioAssay.
Many of the other results were omitted from the sample, so hits are more common in it than they were.
14-3-3 PPI: modulators of 14-3-3 gamma protein binding, primary screen, biochemical, fluorescence polarization | 160,000 compounds, 0.19% hits | FP, 14-3-3gamma / TMR-pS259-Raf peptide binding | 14-3-3 protein gamma (Homo sapiens), P61981 | inhibition, % at 40 µM; in the data active = inhibition above about 30%
Target sequence (P61981 whole entry, looked up): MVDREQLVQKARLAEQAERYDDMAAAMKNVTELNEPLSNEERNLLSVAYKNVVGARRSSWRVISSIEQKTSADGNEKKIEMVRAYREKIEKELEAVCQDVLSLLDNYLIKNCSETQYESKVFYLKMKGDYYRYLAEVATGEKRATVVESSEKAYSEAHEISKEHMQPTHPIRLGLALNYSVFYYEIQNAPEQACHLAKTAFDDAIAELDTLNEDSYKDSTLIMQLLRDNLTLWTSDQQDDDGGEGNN
A number is an active result; - = inactive; ! = not active in a repeat.

SMILES	14-3-3 PPI
O=C(c1ccc(-n2c(=S)[nH]c3ccccc3c2=O)cc1)N1CCC(Cc2ccccc2)CC1	-
Cn1c(=O)c(NCCO)c2c3c(cccc31)C(=O)c1ccccc1-2	168
CCOc1ccc2nc(SCC(=O)Nc3cc(C)on3)sc2c1	-
CC(C(=O)N1CCOCC1)N1C(=O)c2ccccc2C1=O (centres undefined)	-
COc1ccccc1N=Cc1c(O)c(C(=O)Nc2ccccc2OC)cc2ccccc12	78
Cc1ccc(CNC(=O)c2ccc(N(C)S(=O)(=O)c3ccccc3)cc2)cc1	52.8
COc1ccc2nc(N3CCC(C(=O)NCc4cccs4)CC3)sc2c1	-
CCOC(=O)c1ccc2c(c1)C1C=CCC1C(C(=O)O)N2 (centres undefined)	-
Cc1c(C(=O)NCc2cccs2)oc2ccc(S(=O)(=O)N3CCOCC3)cc12	-
CC1=C(C(=O)OCc2ccccc2)C(c2cccc([N+](=O)[O-])c2)NC(=O)N1 (centres undefined)	-
Nc1cc(OC(=O)c2ccc(F)cc2)nn1S(=O)(=O)c1ccc(Br)cc1	-
O=C(Nc1cccc(C(F)(F)F)c1)c1c(O)c2cccc3c2n(c1=O)CCC3	-
CC1(C)Cc2nc3nc(SCC(=O)c4ccc(Cl)cc4)n(-c4ccccc4)c(=O)c3cc2CO1	-
COc1ccc(OC)c(-c2nnc(SCC(=O)Nc3nccs3)o2)c1	-
CC(C)c1ccc(NC(=O)CSc2nc3[nH]ncc3c(=O)n2-c2cccc(Cl)c2)cc1	-
CCCS(=O)(=O)N1CCCC(C(=O)NC(C)c2ccccc2)C1 (centres undefined)	-
N#CCCC1(CCC#N)c2ccccc2-c2nc3ccccc3cc21	-
Cc1oc2cc3oc(=O)c(C)c(C)c3cc2c1C	-
O=C1c2cccc3cccc(c23)C(=O)N1c1ccccc1	-
CC(=O)N1c2c(cc(Br)cc2S(=O)(=O)NCCc2ccccc2)CC1C (centres undefined)	-
Cn1c(CNc2ccc(Cl)cc2)nc2ccccc21	-
Cc1c(C(=O)NCc2ccco2)oc2ccc(S(=O)(=O)N3CCOCC3)cc12	-
NC(=O)c1sc2nsc(SCc3ccccc3Cl)c2c1N	-
CCOC(=O)C1=CN(C)C=C(C(=O)OCC)C1c1ccccc1F	-
Oc1ccc(NCc2cccs2)cc1	52.1
SMILES	14-3-3 PPI
COCCNc1ncnc2ccccc12	31
CCNc1c2c3c(cccc3n(C)c1=O)C(=O)c1ccccc1-2	54
O=C(O)c1ccccc1C1=Nc2ccc(O)cc2Oc2cc(O)ccc21	123
Cc1ccccc1-n1c(SCc2ccccc2)nnc1-c1cccnc1	-
CCOC(=O)C1=C(CSc2nc(-c3ccncc3)ccc2C#N)OC(N)=C(C#N)C1c1cccnc1 (centres undefined)	-
CCn1c(CSc2nc3ccccc3n2C)nc2ccccc21	-
COc1ccc2cc3cc(C(=O)NC(C)CCc4ccccc4)sc3nc2c1 (centres undefined)	-
O=C(CSc1nnc2ccccn12)Nc1ccc2ccccc2c1	-
CC(=O)c1c(C(C)=O)c(C)n(-c2ccc(C)c(NC(=O)c3ccc(F)cc3)c2)c1C	32
O=C(Cn1c(=O)sc2ccccc21)N1CCN(C(=O)c2ccco2)CC1	-
COc1ccc(NC(=O)C2CC(=O)N(Cc3ccc4c(c3)OCO4)C(=Nc3ccc(F)cc3)S2)cc1 (centres undefined)	-
O=C(O)c1ccc2c(c1)C1C=CCC1C(c1ccncc1)N2 (centres undefined)	-
CCN(C(=O)c1cc2cc3ccc(OC)cc3nc2o1)c1cc(C)ccc1C	-
N#Cc1cccc(NC(=O)Cn2ncc3c(=O)oc4ccccc4c32)c1	-
O=C(Cc1ccccc1)Oc1ccc2oc(=O)sc2c1	-
OC(CN1CCCCC1)CN(c1ccccc1)c1ccccc1 (centres undefined)	-
COc1ccc(CN2CCN(Cc3cc(OC)c(OC)c(OC)c3)CC2)cc1Br	-
Cc1cc(OCC(=O)Nc2ccc(CC#N)cc2)cc(C)c1Cl	-
C#CC(C)(C)NC(=O)CCCCCN1C(=O)c2ccccc2C1=O	-
CC1=C(C(=O)OCCC(C)C)C(c2ccccc2I)NC(=O)N1C (centres undefined)	-
Cc1ccc(NC(=O)CCN2CCCCCC2)c(C)c1	-
Cc1nc(N=Nc2ccc(S(=O)(=O)O)cc2S(=O)(=O)O)c(COP(=O)(O)O)c(C=O)c1O	35
CCSc1ncnc2c1c(-c1ccccc1)cn2-c1ccc(F)cc1	-
COC(=O)c1ccc2c(c1)SC1=C(CCCC1=O)N2	33
O=C(O)c1ccc2c(c1)C1C=CCC1C(C(=O)O)N2 (centres undefined)	36
SMILES	14-3-3 PPI
Nc1cc(-c2ccco2)no1	-
Cc1nc(N=Nc2ccc(C(=O)O)cc2)c(COP(=O)(O)O)c(C=O)c1O	69
O=C(NCCN1CCCC1)C1CCN(S(=O)(=O)c2cccc3nsnc23)CC1	-
COc1cc(NC(=O)c2cccc3ccccc23)c(OC)cc1Cl	-
O=C(NCc1cccs1)c1cc(S(=O)(=O)N2CCOCC2)ccc1F	-
O=C1c2ccccc2C(=O)c2c1ccc(C(=O)N1CCCC1)c2NCCO	-
COc1ccc(C2=NN(S(C)(=O)=O)C(c3ccc(Cl)cc3)C2)cc1 (centres undefined)	-
CCOc1ccc2[nH]c(=O)c(CN(CC3COCCO3)C(=O)C3CC3)cc2c1 (centres undefined)	39.5
O=C1OC(c2ccc3c(c2)OCO3)N(C(=O)c2cc3ccccc3o2)c2ccccc21 (centres undefined)	-
Cc1cc(C)cc(OCC(=O)Nc2cc(-c3nc4ccccc4o3)ccc2C)c1	-
Cc1c(C(=O)Nc2cccc(C(F)(F)F)c2)cccc1[N+](=O)[O-]	-
NC1=CC(=O)c2cccc3cccc1c23	80!
CCn1c(=NC(=O)c2ccc(S(=O)(=O)N3CCC(C)CC3)cc2)sc2cc(OC)ccc21	-
CCOC(=O)C1=C(C(C)=O)C(c2cccnc2)C(C#N)=C(N)O1 (centres undefined)	32.0
CNC(=O)C1=C(C)NC(=S)NC1c1cc(C)c(OC)cc1C (centres undefined)	-
CCCOC(=O)COc1ccc2c(=O)c(Oc3ccccc3Br)coc2c1	-
O=[N+]([O-])c1cccc(NCc2cccs2)c1	-
Cc1c(C(=O)NCc2ccccn2)oc2ccc(S(=O)(=O)N3CCOCC3)cc12	128.7
CC(=O)N1CCC(=O)N(CCC(C)C)c2ccccc21	-
CCCCCCc1cc2cc(C(N)=O)c(=Nc3ccccc3C)oc2cc1O	-
Cc1cc(NS(=O)(=O)c2ccc(NC(=O)C3c4ccccc4Oc4ccccc43)cc2)nc(C)n1	-
O=C1c2ccccc2C(=O)c2cc(O)ccc21	-
COc1ccc(C=Nc2ccc3ncccc3c2)cc1	-
Clc1ccccc1Cc1noc(C=Cc2ccc(Br)cc2)n1	-
N#CCN1CCN(CCC(=O)Nc2ccc(F)cc2)CC1	-
COc1ccc(-c2nc(CSCC(=O)N3CCC(C(N)=O)CC3)c(C)o2)cc1OC	-
O=[N+]([O-])c1ccccc1-c1ccc(C=Cc2ccc3ccccc3n2)o1	-
CC(C)CC(C(=O)O)N1C(=O)C2C3CC(C(Br)C3Br)C2C1=O (centres undefined)	-
Cn1cc(SCC(=O)N2CCCCCC2)c2ccccc21	-
CC12COc3ccccc3C1c1sc(=O)[nH]c1SC2 (centres undefined)	108
